Out of some 69,000 compounds screened, about 8,600 (12%) showed an effect of 50% or more. This excerpt belongs to a sample that is enriched for strong results.

Results on 50 compounds are retold here after ChEMBL document CHEMBL4513216, “Probing the Open Global Health Chemical Diversity Library for Multistage-Active Starting Points for Next-Generation Antimalarials” (ACS Infect Dis, 2020).

For the assay, the system named is Plasmodium berghei. Briefly: Screen against P. berghei liver stage (PbLuc), transformed with Luciferase, at 10uM. The assay is classed as functional, HepG2. The conditions noted are these: tested at 10 uM.
As to `Cc1cc(C2CCCN2C(=O)NCc2ccccn2)on1` (stereo not given), the INHIBITION is 48.5%.
On to `CCc1cc(N(C)Cc2noc(CC(C)C)n2)ncn1`, for which the INHIBITION was 57.6%.
In the case of `Cn1c(=O)oc2ccc(NC(=O)N3CCOCC3)cc21`, the INHIBITION is reported as 53.9%.
As to `COc1cccc(C(C(=O)O)N(C)Cc2ccc(C)o2)c1` (stereo not given), the INHIBITION is listed as 46.7%.
Turning to `O=C(c1cscn1)N1C[C@@H](Oc2cccnc2)[C@H]2OCCC[C@H]21`, the INHIBITION came out at 2.58%.
Regarding `COc1ccc2c(c1)CN(C)C(=O)CCN2CC(O)C(F)(F)F` (stereo not given), the INHIBITION turned out to be -8.04%.
Regarding `Cc1ccc(Oc2ncccc2C(=O)O)c(C)c1`, the INHIBITION stood at -16.2%.
Consider `Cc1cc(N(C)CCn2ccnc2C)n2nccc2n1`, for which the INHIBITION is listed as 48.1%.
`CCc1ncc(C(=O)N(C)CCc2nc3cc(OC)ccc3[nH]2)cn1`: the INHIBITION was 59.1%.
As for `COc1ccc(N)c(N2CCN(C(C)=O)CC2)n1`, the figure is 42.3%; as for `CC(C)(C)c1cc(C[C@H]2CNCC[C@H]2CC(=O)Nc2ccccc2)no1`, 44.4%.
Consider `COc1ccccc1CN1CCC(O)(Cn2ccc3ncccc32)CC1`, for which the INHIBITION is 14.7%.
As for `CCc1ncncc1C(=O)N1CCCN(Cc2ccc(C#N)cc2)CC1`, the figure is 19.6%.
As for `CCN(CC)c1ncnc2c1CCN(CC1CCOCC1)CC2`, the figure is 41.6%; as for `CC(C)n1cnnc1C1CCCN(C(=O)COCc2ccccc2)C1` (stereo not given), 2.3%.
For the compound `Cc1csc(N2CCN(C(=O)C3(C#N)CCCCC3)CC2)n1`, the INHIBITION stood at 24.635%.
As for `O=C1N(Cc2ccc(F)c(F)c2)CCCC12CCN(C1CCCCC1)C2` (stereo not given), the figure is 81.7%; as for `Cc1ccsc1C(=O)N1C[C@@H](C(=O)O)[C@H](C(C)C)C1`, 24.4%.
As for `Cc1ccnn1CC(=O)Nc1cc(-c2ccncc2)[nH]n1`, the figure is 63.4%.
Regarding `COCCN1CCCC2(CCN(c3ncc(Cl)cc3Cl)C2)C1=O` (stereo not given), the INHIBITION came out at -5.8%.
For the compound `COc1ccc(OC)c(-c2cc(C(=O)NCC3(CO)CC3)n(C)n2)c1`, the INHIBITION is 6.54%.
As to `COc1ccc(Cl)cc1-n1nc(C2CCCC2)nc1Cn1cnnn1`, the INHIBITION is 70.4%.
Consider `COCCNC(=O)[C@@H]1CC[C@@H]2[C@@H](CCN2Cc2cnn(C)c2)O1`, for which the INHIBITION is recorded as 7.11%.
For `CN(C)CCOCc1nnc2n1CCN(Cc1ccoc1)CC2` the value was 0.618%; for `CN1CCOC(CNCCOc2ccc(C#N)cc2)C1` (stereo not given), 71.1%.
As for `COCC(=O)N1CCCC2(CCN(Cc3cccc(C)n3)C2=O)C1` (stereo not given), the figure is 43.9%; as for `CCc1cnc(CN(C)C2CCN(CC3CCC3)C2)o1` (stereo not given), -0.532%; as for `Cc1nn(C)cc1CN1CCCC(n2c(=O)oc3ccccc32)C1` (stereo not given), 43.35%.
On to `O=C1CCCN1Cc1nnc2n1CCCN(Cc1ccco1)C2`, for which the INHIBITION turned out to be -9.23%.
With `CCCc1cc(CNC(=O)C2CCOc3ccccc3C2)on1` (stereo not given), the INHIBITION was 26.8%.
For `O=C(CC1CC1)N1CCC2(CC1)CN(c1cccnc1)C(=O)CO2` the value was 30.3%; for `CCOC(=O)c1cnn(C2CCN(C(=O)CC(C)(C)C)CC2)c1N`, -17.4%.
For `O=C(O)c1ccc(N2CCC(Cc3ccccc3)CC2)nn1`, the INHIBITION is reported as -23.2%.
`CC(C)c1cc(C2CCN(C(=O)Cn3cnc4ccccc43)CC2)[nH]n1`: the INHIBITION worked out at 86.6%.
For `CNC(=O)COc1ccc(CNc2cncc(-n3cccn3)n2)cc1` the value was 23.4%; for `O=C(CCc1c(F)cccc1F)NS(=O)(=O)c1ccc2c(c1)OCCO2`, 0.914%; for `CCc1nc(NCCc2c(C)nn(CC)c2C)c2cnn(C)c2n1`, 65.7%.
With `CSc1ccc(CN(C)C(=O)c2cc3c([nH]c2=O)CCCC3=O)cc1`, the INHIBITION worked out at 7.99%.
With `O=C(CN1CCOC(Cn2cccn2)C1)Nc1nccs1` (stereo not given), the INHIBITION worked out at 53.3%.
With `Cc1ccc(CN2C[C@H]3C[C@H](C(=O)NCC4CC4)N(C)[C@H]3C2)o1`, the INHIBITION is reported as 18.6%.
In the case of `Cc1ccc(CN2C[C@H](OCC3CCOCC3)[C@H]3COC[C@H]32)o1`, the INHIBITION is recorded as -59.9%.
In the case of `Cc1cnn(CC2CCCN2c2ncnc3c2CCC3)c1` (stereo not given), the INHIBITION was -2.94%.
As to `CS(=O)(=O)NCCC1CCCCN1C(=O)NCc1ccccn1` (stereo not given), the INHIBITION was determined as 4.13%.
`COCCn1ccnc1C1CCN(C(=O)CSc2nnc(C)o2)CC1`: the INHIBITION worked out at 7.24%.
Take `O=C(c1ccsc1)N1CCO[C@@H]2CN(Cc3cccs3)C[C@@H]2C1`: the INHIBITION is listed as -2.46%.
For `CN(C)CCN(Cc1ccc(C#N)cc1)C(=O)c1ccn(C)c(=O)c1`, the INHIBITION stood at 8.38%.
Regarding `COc1ccc(CN(C)Cn2cc(C)n(-c3cc(C)on3)c2=O)cc1`, the INHIBITION is 19.3%.
In the case of `Cc1cnc(N2CCCC(c3ccccc3)C2)nc1-c1ccnn1C` (stereo not given), the INHIBITION amounted to 71%.
`CC(NC(=O)CCC(=O)c1cccs1)c1nnc2n1CCC2` (stereo not given): the INHIBITION came to -31.5%.
In the case of `O=C(CN1CC(n2cccn2)C1)NCCc1ccc(F)cc1`, the INHIBITION was -19.4%.
